Experimental findings from PubChem BioAssay (NCI) are described below.

“And” between values parts separate entries of the source, which are not always exact repeats. Identical values can stand only once. About 79,000 compounds went through this panel and 15% of them were active in at least one assay; those are over-represented in the sample as a whole. More than one record can exist for a structure, and the calls need not agree. The source made the active and inactive calls. Rule as the data show it: active = growth inhibition above about 70%; inactive = the rest.

A short description of this test: NCI Yeast Anticancer Drug Screen. Data for the bub3 strain (AID 167). Conditions: S. cerevisiae bub3 mutant strain, at 50.0 µM, stronger effect = higher value. In outline: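 Growth of a checkpoint-deficient yeast mutant is measured after compound exposure. Values represent inhibition relative to vehicle.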
As for `O=[N+]([O-])c1cc[n+]([O-])cc1`, the growth inhibition is 9.95% (inactive) and 68% (inactive).
`CC1(C)CC(=O)C(/C=N/c2nc(-c3ccccc3)cs2)=C(O)C1`: the growth inhibition is 75.1% (active).
The same measure for `Nc1nc(N)c2nc(CNc3ccc(C(=O)NC(CCC(=O)O)C(=O)O)cc3F)cnc2n1` (stereo not drawn): 29.2% (inactive); for `COC(=O)CC1(O)C(/C=C/c2ccccc2)C(C(=O)OC)C(=O)C(C(=O)OC)C1C(=O)OC` (stereo not drawn): 74.2% (active).
Under `CC(C)(C)c1ccc(NS(=O)(=O)c2ccc(N)cc2)cc1` stands 95.8% (active).
Under `CCN(CC)CCNc1ccc([N+](=O)[O-])c2nc3ccccc3c(N)c12` stands 7.35% (inactive).
On to `CCCCN(CCCC)C(=O)/C=C/c1ccccc1`, for which the growth inhibition is 74.2% (active).
`O=c1[nH]c(-c2ccccc2)nc2c1sc1nc3ccccc3n12`: the growth inhibition was -35.5% (inactive).
Under `O=[N+]([O-])c1ccc2c(c1)/C(=N/N=C1c3ccccc3Cc3ccccc31)c1cc([N+](=O)[O-])cc([N+](=O)[O-])c1-2` stands 85.9% (active); under `CC(C)C(C)/C=C\C(C)C1CCC2C3=CC=C4CC(O)CCC4(C)C3CCC21C` (stereo not drawn), 42% (inactive); under `O=C1Nc2ccc(Br)cc2C1=Nc1ccc2c(c1)OCO2`, 52.5% (inactive).
The same measure for `CCCCOCn1c(=O)[nH]c(=O)c2cc(Br)ccc21`: 82.2% (active).
The same measure for `Cc1ccc(S/C(=C\C(=O)O)c2ccccc2)cc1`: 39.5% (inactive); for `O=[N+]([O-])/C=C/c1cc(Cl)c(/C=C/[N+](=O)[O-])cc1Cl`: 79.2% (active).
On to `Cc1cc(S(=O)(=O)Nc2nnc3cnc4ccccc4n23)c(S)cc1Cl`, for which the growth inhibition is -18.8% (inactive).
With `O=C(/C=C/c1cc(Cl)cc(Cl)c1O)c1cccc(O)c1`, the growth inhibition is 93.2% (active).
Under `NC1CCCCC1N.Nc1c(N=Nc2ccc(-c3ccc(N=Nc4cc(S(=O)(=O)[O-])c5ccccc5c4N)cc3)cc2)cc(S(=O)(=O)[O-])c2ccccc12.[OH3+].[OH3+].[Pt+4]` stands 82.5% (active); under `COC(=O)CCC(NC(=S)N/N=C(\C)c1ccccn1)C(=O)OC` (stereo not drawn), 81.3% (active).
The same measure for `NC(=O)C(=O)NNc1ccccc1`: 92.2% (active).
Under `COc1cc(C2SCC(=O)N2c2ccc(-c3ccc(-n4c(-c5ccccc5)nc5ccccc5c4=O)cc3)cc2)ccc1O` (stereo not drawn) stands 82.3% (active).
`COc1ccc(/C=C/c2sc3ccccc3[n+]2CCCCI)cc1OC`: the growth inhibition was 91.8% (active).
As to `Cc1c(C(C)C)cc(OCCO)cc1C(C)C`, the growth inhibition was -16.6% (inactive).
The same measure for `Cc1cc(NCCCCCCCCNc2cc(C)nc3cc(N)ccc23)c2ccc(N)cc2n1`: 91.5% (active).
On to `C=C(Cl)COC(=O)Nc1cccc(Cl)c1`, for which the growth inhibition was 34.4% (inactive).
The same measure for `CC(=O)OC1CC2C(C)(C)C(=O)C=C[C@]2(C)C2CCC3(C)C(=CCC3[C@H](CO)C[C@H](O)C(=O)C(C)(C)O)[C@]12C` (stereo partly drawn): 38.1% (inactive); for `COc1ccc(/C=C/C(=O)c2ccccc2)cc1OC`: 67.5% (inactive) and 83.8% (active); for `COc1c(O)c(C=O)c(Br)c(C=O)c1O`: 98.9% (active).
Take `O=[N+]([O-])c1cc(Cl)cnc1Br`: the growth inhibition was -8.3% (inactive).
The same measure for `Cc1ccc2c(c1)C1(SC(C)C(=O)N1c1ccc(Cl)cc1)C(=O)N2` (stereo not drawn): 74.5% (active); for `COc1cc(CSc2ccc(O)cc2)cc(O)c1O`: 61.2% (inactive); for `Cc1ccc2c3ccc4c(c3n(C)c2c1)C(=O)C=CC4=O`: 61.2% (inactive).
Under `O=C(Nc1ccc(Cl)cc1)Nc1nnc2nc(C(C(=O)c3cccc([N+](=O)[O-])c3Cl)c3nc4nnc(NC(=O)Nc5ccc(Cl)cc5)n4[nH]c3=O)c(=O)[nH]n12` stands 99.5% (active).
As to `O=C(O)C1CC(c2ccccc2)=NN1c1ccccc1` (stereo not drawn), the growth inhibition was 46% (inactive).
Consider `CCCCc1ccc(-n2c(C)c(COC(=O)NC)c(COC(=O)NC)c2C)cc1`, for which the growth inhibition is 85.5% (active).
As to `CCC(=O)c1cc(C(=O)C(=S)SC)cc(C(=O)C(=S)SC)c1`, the growth inhibition was 86.7% (active).
The same measure for `CCn1c(O)c(C=Nc2ccccc2)s/c1=N/Nc1nc(-c2ccccc2)cs1`: 75.5% (active); for `Cc1ccccc1N=C(NO)c1ccccc1`: 76.8% (active); for `Cc1nc2ccccc2nc1NNc1ccccc1`: 74% (active).
